# In the supplement of paper PMC4100887:
# Counter-ions that a name gives are not always drawn. ± gives the standard deviation of the averaged measurements.
# System: K562
# Experiment: relative cell viability (ATPlite) vs untreated control, with imatinib (fraction); higher = less toxic
# Details: 1 µM; 72 h; imatinib 0.125 µM
row,SMILES,relative cell viability
1,COc1cc2ncnc(Nc3ccc(Oc4ccccc4)cc3)c2cc1OC [Src Kinase Inhibitor I],0.692 ± 0.05
2,Fc1ccc(-c2nc3n(c2-c2ccncc2)CCS3)cc1,0.737 ± 0.058
3,"N#Cc1cc([N+](=O)[O-])c2sc(C(N)=O)[n+]([O-])c2c1 [Polo-like Kinase Inhibitor II, BTO-1]",0.709 ± 0.056
4,COc1nccc(-c2c(-c3ccc(F)cc3)ncn2C2CCC(O)CC2)n1 (configuration not stated),0.794 ± 0.067
5,NC(=O)Nc1sc(-c2ccccc2)cc1C(N)=O [IKK-2 Inhibitor VI],0.695 ± 0.056
6,"CC[C@@H](CO)Nc1nc(NCc2ccc(-c3ccccn3)cc2)c2ncn(C(C)C)c2n1 [CR8, (S)-Isomer]",0.0705 ± 0.018
7,Cn1cnc2cc3c(Nc4cccc(Br)c4)ncnc3cc21,0.874 ± 0.02
8,Nc1n[nH]c(N)c1N=Nc1ccc(O)cc1 [Cdk9 Inhibitor II],0.765 ± 0.035
9,"COc1cc2ncnc(Nc3cccc(O)c3)c2cc1OC [WHI-P180, Hydrochloride]",0.366 ± 0.045
10,O=C1c2ccccc2-c2nc3nnnn3nc21 [PDK1/Akt/Flt Dual Pathway Inhibitor],0.0249 ± 0.0025
11,Cc1ccc(NC2=CC(=O)c3sc(C)nc3C2=O)cc1 [Cdk4 Inhibitor III],0.685 ± 0.14
12,"CCCCCCCCCCCCCCCCn1cc[n+](Cc2ccccc2)c1C [eEF-2 Kinase Inhibitor, NH125]",0.401 ± 0.1
13,"COc1ccc2c(c1)c1c3c(c4c5ccccc5n(C)c4c1n2CC(O)CN(C)C)C(=O)NC3=O (configuration not stated) [Gö 7874, Hydrochloride]",0.775 ± 0.031
14,COc1ccc(COc2ccc(Cc3cnc(N)nc3N)cc2OC)cc1 [cFMS Receptor Tyrosine Kinase Inhibitor],0.699 ± 0.007
15,"O=C1C(=Cc2ccc(O)cc2)C2=Nc3ccccc3C2=C1C1=C2C(=Nc3ccccc32)C(=Cc2ccc(O)cc2)C1=O [Scytonemin, Lyngbya sp.]",0.821 ± 0.089
16,NS(=O)(=O)c1ccc(N=Nc2c(O)[nH]c3ccc(Br)cc23)cc1 [Cdk2 Inhibitor II],0.825 ± 0.052

row,SMILES,relative cell viability
1,COc1ccc(CNC(=O)Nc2ncc([N+](=O)[O-])s2)cc1 [GSK-3b Inhibitor VIII],0.713 ± 0.049
2,COc1cc2ncnc(Nc3ccc(O)c(Br)c3)c2cc1OC [JAK3 Inhibitor II],0.717 ± 0.032
3,C[S+]([O-])c1ccc(-c2nc(-c3ccc(F)cc3)c(-c3ccncc3)[nH]2)cc1 (configuration not stated),0.751 ± 0.048
4,"Cn1c(O)c(-c2[nH]c3ccccc3c2N=O)c2ccc(Br)cc21 [GSK-3 Inhibitor IX, Control, MeBIO]",0.8454 ± 0.0073
5,CC(C)n1cnc2c(NCc3ccccc3)nc(NCCCO)nc21 [Bohemine],0.797 ± 0.029
6,COc1cc2ncnc(N3CCN(C(=O)Nc4ccc(Oc5ccccc5)cc4)CC3)c2cc1OC [PDGF Receptor Tyrosine Kinase Inhibitor III],0.649 ± 0.029
7,c1ccc(-c2n[nH]c3c2oc2ccccc23)cc1,0.732 ± 0.04
8,CCC(=O)Nc1ccc2ncnc(Nc3cccc(Br)c3)c2c1,0.743 ± 0.05
9,COc1cc2ncnc(Nc3ccc(NC(=O)c4ccccc4)cc3)c2cc1OC [Aurora Kinase Inhibitor II],0.783 ± 0.027
10,COc1cc(Nc2ncc3ccn(-c4cccc(CCC#N)c4)c3n2)cc(OC)c1OC [Keratinocyte Differentiation Inducer],0.459 ± 0.35
11,"COc1cc(SC)ccc1C(=O)N1CCC(Cc2ccccc2)CC1 [p38 MAP Kinase Inhibitor VI, JX401]",0.716 ± 0.023
12,Cn1c2ccccc2c2c3c(c4c5ccccc5n(CCC#N)c4c21)CNC3=O,0.739 ± 0.048
13,Cc1ccc(S(=O)(=O)/C=C/C#N)cc1,0.697 ± 0.14
14,Nc1[nH]nc2nnc(-c3c(-c4ccccc4)nn4ccccc34)cc12,0.779 ± 0.048
15,O=C(Nc1ccc(Cl)cc1)c1ccccc1NCc1ccncc1 [VEGF Receptor Tyrosine Kinase Inhibitor II],0.802 ± 0.036
16,"CC(C)n1cnc2c(NCc3ccccc3O)nc(NCCCO)nc21 [Cdk Inhibitor, p35]",0.779 ± 0.03
